This note sets out measurements from PubChem BioAssay (EPA / NIEHS).

Experiment [1] can be described thus: ATG_CRE_CIS: Attagene CIS-FACTORIAL HepG2 Assay for human cAMP Responsive Element (CRE) binding protein 3 (AID 2282926). The note with it: HepG2 CRE cis-reporter, Attagene multiplexed mRNA; actives raise or lower the signal. The method, boiled down: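 Endogenous transcription factor activity read via CRE-regulated reporter transcripts in transfected HepG2 cells. After 24 h exposure, RNA was reverse-transcribed, amplified, fluorescently labelled and sized by capillary electrophoresis; gain or loss fitted against DMSO.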

For experiment [2], the target named is CCAAT/enhancer-binding protein beta (Homo sapiens) (UniProt P17676). Description: ATG_C_EBP_CIS: Attagene CIS-FACTORIAL HepG2 Assay for human CCAAT/Enhancer Binding Protein (C/EBP) beta (AID 2282927). The note with it: HepG2 Attagene cis-factorial transcription factor reporter; actives raise or lower the signal. The method, boiled down:
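Endogenous C/EBPb-driven reporter transcripts measured in transfected human HepG2 cells at 24 h via RT-PCR and capillary electrophoresis of labelled fragments. Activity fitted in both directions relative to DMSO baseline.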

The nature of experiment [3]: ATG_CMV_CIS: Attagene CIS-FACTORIAL HepG2 Assay for human CMV (Internal Marker) (AID 2282928).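 Further: endpoint acts as a background internal control marker rather than a target.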 To be noted: HepG2 CMV promoter reporter, transcription factor profiling; actives raise or lower the signal. The method, boiled down:
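Readout: fluorescent reporter cDNA fragments separated by capillary electrophoresis after RT-PCR and HpaI cut. Cells: HepG2 carrying transfected cis-promoter reporter constructs, dosed 24 h. Endpoint serves as background internal-marker control, fit bidirectionally versus DMSO.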

Experiment [4] in a line: ATG_DR4_LXR_CIS: Attagene CIS-FACTORIAL HepG2 Assay for human Liver X Receptor (LXR), DR4 submotif (AID 2282929). The note with it: HepG2 Attagene DR4 cis-reporter, mRNA transcription; actives raise or lower the signal. The method, boiled down: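 Fluorescence intensity of labelled reporter cDNA fragments, separated by capillary electrophoresis, gives the signal. HepG2 cells bearing cis-regulated reporter constructs were treated 24 h; activity fitted bidirectionally relative to DMSO negative control.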

The target in experiment [5] is Aryl hydrocarbon receptor (Homo sapiens) (UniProt P35869). Description: ATG_Ahr_CIS: Attagene CIS-FACTORIAL HepG2 Assay for human Aryl Hydrocarbon Receptor (Ahr) (AID 2282930). To be noted: HepG2 AhR cis-factorial reporter transcription; actives raise or lower the signal. The method, boiled down:
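Reporter mRNA levels, quantified by RT-PCR and fluorescent capillary electrophoresis, reflect endogenous AhR transcriptional activity in HepG2 cells carrying transfected cis-promoter reporter constructs. Readout at 24 h post-dose; gain or loss fitted against DMSO baseline.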

The nature of experiment [6]: ATG_AP_1_CIS: Attagene CIS-FACTORIAL HepG2 Assay for human Activator Protein 1 (AP-1) (AID 2282931). The note with it: HepG2 Attagene cis-factorial AP-1 reporter mRNA; actives raise or lower the signal. Put shortly:
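Multiplexed HepG2 reporter assay, 24 h dosing. mRNA induction detected by RT-PCR plus capillary electrophoresis. Activity fitted in both directions against DMSO.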

A short description of experiment [7]: ATG_AP_2_CIS: Attagene CIS-FACTORIAL HepG2 Assay for human Activator Protein 2 (AP-2) (AID 2282932). The note with it: HepG2 AP-2 cis-reporter, Attagene transcription factor profiling; actives raise or lower the signal. Put shortly: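 Endogenous transcription factor activity is reported through transfected multiplex reporter constructs in HepG2, after 24 h of compound exposure. Transcripts were quantified by RT-PCR and capillary electrophoresis of fluorescent fragments. Bidirectional fit against DMSO.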

A short description of experiment [8]: ATG_BRE_CIS: Attagene CIS-FACTORIAL HepG2 Assay for human Bone Morphogenetic Protein (BMP) Response Element (BRE) (AID 2282933). The note with it: HepG2 BMP response element reporter, Attagene transcription factor profiling; actives raise or lower the signal. Put shortly:
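Transient MRTU transfection of human HepG2 liver cells; 24 h compound treatment; total RNA isolated, reverse-transcribed, PCR-amplified, 6-FAM labelled, HpaI-cut, capillary electrophoresis. DMSO = negative control/baseline, bidirectional fit.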

The target of experiment [9] is Retinoic acid receptor alpha (Homo sapiens) (UniProt P10276). Description: ATG_DR5_RAR_CIS: Attagene CIS-FACTORIAL HepG2 Assay for human Retinoic Acid Receptor Alpha (RARE), DR5 submotif (AID 2282934).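 On AC50: reporter responds to endogenous RAR alpha beta and gamma in HepG2 not RARA alone.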 The note with it: HepG2 Attagene cis-factorial RARE DR5 reporter, mRNA; actives raise or lower the signal. The method, boiled down:
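Reporter transcripts from a DR5-regulated unit, measured via RT-PCR plus capillary electrophoresis, reflect endogenous RAR activity in transiently transfected human HepG2 liver cells. Exposure lasted 24 h; gain or loss of signal scored against DMSO.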

The source made the active and inactive calls. How the source made its calls: active means hit-call score of the fitted dose curve at least 0.9, where 1 is the maximum; inactive means score below 0.9.

Chain of CCAAT/enhancer-binding protein beta (Homo sapiens) (P17676 whole entry, looked up, the tested form may be a part): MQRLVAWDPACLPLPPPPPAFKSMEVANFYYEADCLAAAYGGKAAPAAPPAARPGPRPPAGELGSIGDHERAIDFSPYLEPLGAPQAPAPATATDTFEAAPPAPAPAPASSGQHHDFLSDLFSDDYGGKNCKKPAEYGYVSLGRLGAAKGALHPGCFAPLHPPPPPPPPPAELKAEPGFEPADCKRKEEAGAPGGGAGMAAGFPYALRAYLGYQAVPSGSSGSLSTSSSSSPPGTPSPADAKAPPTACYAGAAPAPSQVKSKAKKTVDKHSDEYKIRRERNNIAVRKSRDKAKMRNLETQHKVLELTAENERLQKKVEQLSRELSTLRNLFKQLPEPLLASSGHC
Chain of Aryl hydrocarbon receptor (Homo sapiens) (P35869 whole entry, looked up): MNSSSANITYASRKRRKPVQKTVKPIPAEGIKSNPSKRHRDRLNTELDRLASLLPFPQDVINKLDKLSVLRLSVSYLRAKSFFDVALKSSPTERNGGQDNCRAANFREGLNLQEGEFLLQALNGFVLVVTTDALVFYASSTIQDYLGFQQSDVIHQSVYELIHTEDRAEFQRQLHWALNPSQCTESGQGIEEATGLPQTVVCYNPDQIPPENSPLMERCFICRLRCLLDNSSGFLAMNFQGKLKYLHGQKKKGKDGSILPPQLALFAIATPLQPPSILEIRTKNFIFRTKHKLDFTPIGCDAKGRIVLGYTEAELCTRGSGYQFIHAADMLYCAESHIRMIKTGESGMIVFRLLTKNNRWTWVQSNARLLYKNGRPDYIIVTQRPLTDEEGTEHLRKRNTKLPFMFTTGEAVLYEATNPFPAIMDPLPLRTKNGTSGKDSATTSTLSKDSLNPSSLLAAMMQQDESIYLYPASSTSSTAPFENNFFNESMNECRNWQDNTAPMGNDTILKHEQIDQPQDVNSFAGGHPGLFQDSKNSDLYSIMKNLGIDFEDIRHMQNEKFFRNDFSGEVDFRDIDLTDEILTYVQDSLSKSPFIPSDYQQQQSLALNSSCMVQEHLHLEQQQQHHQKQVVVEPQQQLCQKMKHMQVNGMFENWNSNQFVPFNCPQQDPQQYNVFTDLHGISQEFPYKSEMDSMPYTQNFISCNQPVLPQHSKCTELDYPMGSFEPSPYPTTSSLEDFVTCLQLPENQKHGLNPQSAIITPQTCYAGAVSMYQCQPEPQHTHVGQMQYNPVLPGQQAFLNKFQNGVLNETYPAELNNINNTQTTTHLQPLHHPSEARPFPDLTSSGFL
Chain of Retinoic acid receptor alpha (Homo sapiens) (P10276 whole entry, looked up): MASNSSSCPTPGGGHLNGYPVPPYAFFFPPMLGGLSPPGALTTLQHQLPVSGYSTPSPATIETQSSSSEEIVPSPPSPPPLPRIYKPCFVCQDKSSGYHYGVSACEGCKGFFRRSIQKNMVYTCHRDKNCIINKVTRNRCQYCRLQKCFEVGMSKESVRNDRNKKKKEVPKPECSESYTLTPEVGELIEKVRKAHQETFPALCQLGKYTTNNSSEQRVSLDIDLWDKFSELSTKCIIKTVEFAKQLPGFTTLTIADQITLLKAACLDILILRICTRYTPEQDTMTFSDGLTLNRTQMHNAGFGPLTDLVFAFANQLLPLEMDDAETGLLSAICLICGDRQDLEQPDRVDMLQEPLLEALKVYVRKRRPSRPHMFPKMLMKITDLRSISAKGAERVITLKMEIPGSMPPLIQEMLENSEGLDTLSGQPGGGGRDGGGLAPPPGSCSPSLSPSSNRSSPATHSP

A word on the AC50: it is the midpoint of the concentration-response curve, whichever way the signal moves. Regarding `O=C(Nc1ccccc1)Nc1ccnc(Cl)c1`, the AC50 in experiment [1] is 22.5 µM (active); in [2], 50 µM (active); in experiment [3], 26.5 µM (active); in [6], 16.3 µM (active); in experiment [8], 27.8 µM (active); in experiment [9] it was 88.1 µM (active). The compound was called inactive in [4], in experiment [5] and in [7].

With `N#Cc1cc(Br)c(O)c(Br)c1`, the concentration at half-maximal activity (AC50) in experiment [1] was 33.5 µM (active); in [2] it was 18.8 µM (active); in experiment [5], 50 µM (active); in [6], 50 µM (active); in experiment [8], 38.9 µM (active). For the same compound, the compound was called inactive in experiment [3], in experiment [4], in experiment [7] and in experiment [9].

As to `CCCCC(CC)COC(=O)c1ccccc1C(=O)OCC(CC)CCCC` (stereo not given), the outcome in experiment [1], in [2], in experiment [3], in experiment [4], in experiment [5] and in experiment [6] was inactive. Besides, the result in [7], in experiment [8] and in experiment [9] was inactive.

As to `COC(=O)c1ccccc1C(=O)OC`, the compound was called inactive in [1], in experiment [2], in [3], in [4], in experiment [5] and in [6]. Further, the call in experiment [7], in experiment [8] and in experiment [9] was inactive.

Turning to `C=CCC1=C(C)[C@@H](OC(=O)[C@@H]2[C@@H](C=C(C)C)C2(C)C)CC1=O`, the figures for the AC50 in [1] and in [9] were 7.32 µM (active) and 2.87 µM (active), respectively. Besides, the result in experiment [2], in experiment [3], in experiment [4], in experiment [5], in experiment [6] and in experiment [7] was inactive. Besides, the outcome in experiment [8] was inactive.

For the compound `CCOP(=S)(OCC)SCn1c(=O)oc2cc(Cl)ccc21`, the AC50 is 9.92 µM (active) in [1]; 12.9 µM (active) in [2]; 26.4 µM (active) in [3]; 80.8 µM (active) in [4]; 50 µM (active) in experiment [8]; 12.7 µM (active) in [9]. For the same compound, the call in [5], in experiment [6] and in experiment [7] was inactive.

With `COC(=O)C=C(C)OP(=O)(OC)OC`, the outcome in experiment [1], in [2], in experiment [3], in experiment [4], in experiment [5] and in experiment [6] was inactive. For the same compound, the outcome in experiment [7], in [8] and in [9] was inactive.

`CCNc1nc(Cl)nc(NCC)n1`: the result in [1], in [2], in [3], in [4], in experiment [5] and in experiment [6] was inactive. In addition, the result in [7], in experiment [8] and in [9] was inactive.

On to `Cc1ccc(-c2c(Cl)nc(C#N)n2S(=O)(=O)N(C)C)cc1`, for which the concentration at half-maximal activity (AC50) in experiment [1] is 7.83 µM (active); in experiment [2], 7.57 µM (active); in experiment [6] it was 9.12 µM (active); in [8] it was 10.3 µM (active); in experiment [9], 11.9 µM (active). The compound was called inactive in experiment [3], in [4], in experiment [5] and in experiment [7].

As to `CCc1nn(C)c(C(=O)NCc2ccc(C(C)(C)C)cc2)c1Cl`, the AC50 in experiment [1] was 0.378 µM (active); in [2], 1.19 µM (active); in experiment [3] it was 0.171 µM (active); in [6] it was 0.117 µM (active); in experiment [8] it was 0.578 µM (active); in experiment [9], 0.425 µM (active). The compound was classed as inactive in experiment [4], in experiment [5] and in experiment [7].

Take `CS/C(C)=N/OC(=O)N(C)SN(C)C(=O)O/N=C(\C)SC`: the result in [1], in experiment [2], in experiment [3], in experiment [4], in [5] and in [6] was inactive. Moreover, the compound was called inactive in experiment [7], in experiment [8] and in [9].

As for `CC1COC(Cn2cncn2)(c2ccc(Oc3ccc(Cl)cc3)cc2Cl)O1` (stereo not given), the AC50 in experiment [1] is 1.6 µM (active); in experiment [2], 0.829 µM (active); in experiment [6], 4.29 µM (active); in experiment [8], 1.71 µM (active). The compound was classed as inactive in experiment [3], in [4], in [5], in experiment [7] and in experiment [9].

For `N#CC(CCc1ccc(Cl)cc1)(Cn1cncn1)c1ccccc1` (stereo not given), the outcome in experiment [1], in experiment [2], in [3], in experiment [4], in [5] and in [7] was inactive. Moreover, the compound was classed as inactive in [8] and in experiment [9]. Further, the AC50 in experiment [6] is 26.7 µM (active).

`Fc1ccc(Oc2ccnc3cc(Cl)cc(Cl)c23)cc1`: the compound was classed as inactive in [1], in experiment [2], in experiment [5], in experiment [6], in experiment [7] and in experiment [8]. Also, the AC50 in experiment [3] is 6.43 µM (active); in [4] it was 2.72 µM (active); in [9], 2.77 µM (active).

Consider `CCCCNC(=O)n1c(NC(=O)OC)nc2ccccc21`, for which the outcome in experiment [1], in [2], in [3], in [4], in experiment [5] and in experiment [6] was inactive. Also, the outcome in experiment [7], in experiment [8] and in experiment [9] was inactive.
